Most compounds without a hit are left out; they make up all but 2.2% or so of the library.
Mito fusion act: blocks mitochondrial division or promotes mitochondrial fusion; S. cerevisiae fusion-defective mutant growth rescue, CellTiterGlo 48 h; Potency, µM (series often up to 46.1 µM), actives largely listed as activators; 0.23% of 320,000 active; AID 485298; also: nearly all actives have a fitted effect of over 45% in size
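Temperature-sensitive fusion-defective S. cerevisiae (e.g. fzo1-1, mgm1-5) were grown with compound in YPEG medium (3% ethanol, 3% glycerol) for 48 hours at 37C. Growth rescue was measured as viability by CellTiterGlo luminescence after 10 minutes at ambient.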
aSyn rescue: alpha-synuclein toxicity inhibition in yeast; 0.14% of 370,000 active; AID 652106; Yeast expressing alpha-synuclein, growth rescue, BacTiter-Glo, 24 h; Potency, µM (series often up to 46.1 µM), actives largely listed as activators; also: nearly all actives have a fitted effect of over 65% in size
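Readout is rescue of growth in alpha-synuclein-expressing yeast, so inhibitors of toxicity appear as activators. Growth after 24 hr at 30 deg C in galactose medium is quantified by luminescence.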
TDP43 rescue: rescues yeast growth from TDP-43 toxicity; TDP-43 expressing yeast growth rescue, BacTiter-Glo, 24 h; Potency, µM (titrated, usually from 46.1 µM), actives largely listed as activators; 1.8% of 410,000 active; also: nearly all actives have a fitted effect of over 50% in size
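Yeast cells expressing TDP-43 under galactose induction are exposed to compounds for 24 hr at 30 deg C. BacTiter-Glo luminescence measures growth, so protective compounds score as activators.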
FUS yeast rescue: FUS proteinopathy suppression in yeast | Potency, µM (top dose mostly 76.6 µM), hits mostly activators | 0.24% of 390,000 active | S. cerevisiae FUS-expressing, growth rescue, OD600, 24 h; also: nearly all actives have a fitted effect of over 55% in size
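FUS-expressing yeast, raffinose-pregrown, induced in 2% galactose minimal medium at OD 0.005; compounds in a dilution series, 24hr at 30C. Growth restoration read as absorbance at 600 nm. CP55940 positive control, DMSO negative.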
Abeta rescue: restores growth of yeast expressing A-beta42 peptide | yeast expressing A-beta42, growth rescue, OD600, 48 h; response scale: 0% DMSO, 100% iron-clioquinol control | Potency, µM (top dose mostly 46.1 µM), usual class: activators | 0.063% of 410,000 active | AID 1347071; also: nearly all actives have a fitted effect of over 55% in size
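Yeast growth medium received pinned compounds, then yeast cells expressing toxic A-beta were added; plates incubated at 30 C for 48 hr. Growth read as absorbance at 600 nm, normalized to DMSO and equimolar FeCl3 plus clioquinol controls.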
Each line names hits and unclear results; the compound was inactive in the other large screens; ! = a repeat was not active. Calls follow the shape of the dose curve; as a rule, active = well fitted curve in the direction sought with a large enough effect; inconclusive = small, poorly fitted or top-dose-only effect, or another doubt; inactive = no such curve, though single readings can be large; an effect the other way counts as inactive or inconclusive.

Cc1ccc(OCc2cc(C(=O)N3CCC(C(O)C(C)C)CC3)no2)cc1C (stereo unspecified)	TDP43 rescue 16µM, FUS yeast rescue inconclusive
NC(=O)Cn1c(=O)n(CCCCCC(=O)NCc2ccccc2Cl)c(=O)c2sccc21	none (no result: Mito fusion act, aSyn rescue)
CCOc1ccc(C(=O)NC(=S)N(Cc2ccccc2)Cc2ccccc2)cc1	none
Cc1ccc(C)c(-c2ccc(=O)n(Cc3ccc(F)cc3Cl)n2)c1	Mito fusion act inconclusive, aSyn rescue inconclusive, TDP43 rescue 22µM!, FUS yeast rescue inconclusive
CC(C)c1nc2ccc(C(=O)Nc3ccccc3F)cc2o1	none (no result: Mito fusion act, aSyn rescue)
CCOc1ccc(-c2[nH]ncc2Oc2ccccc2OC)c(O)c1	Mito fusion act inconclusive, aSyn rescue inconclusive, TDP43 rescue inconclusive, FUS yeast rescue inconclusive
O=C(C1CCCCC1)N(Cc1cccnc1)c1nc2ccc(F)cc2s1	TDP43 rescue inconclusive (no result: Mito fusion act, aSyn rescue)
Cc1ccc(Nc2nc(N)c([N+](=O)[O-])c(NCc3ccccc3)n2)cc1	none
Cc1ccc(C)c2c1cc(C)c1nnc(SCc3ccccn3)n12	TDP43 rescue 11µM (no result: aSyn rescue)
O=C(CCCCn1c(=O)c2ccccc2n(Cc2ccc(Cl)cc2)c1=O)NCc1ccccc1Cl	none (no result: Mito fusion act, aSyn rescue)
COc1ccc(NC(=O)O/N=C2/CCCc3ccc(OC)cc32)cc1	TDP43 rescue 14µM
CC1(c2nnc(-c3ccccc3)o2)CC(c2cccc(Cl)c2)=NO1 (stereo unspecified)	Mito fusion act 3.2µM, TDP43 rescue inconclusive
CC(=NO)c1ccc2c(c1)C(=NO)c1ccccc1-2	TDP43 rescue 13µM (no result: Mito fusion act, FUS yeast rescue)
O=C(N[C@H]1C/C=C\C[C@H](CC(=O)N(CCO)Cc2ccccc2)C(=O)N[C@H](Cc2c[nH]c3ccccc23)COC1=O)OCC1c2ccccc2-c2ccccc21	FUS yeast rescue 22µM (no result: Mito fusion act)
O=C(Nc1ccc2c(c1)OCO2)C1Cc2c(-c3ccc4c(c3)OCO4)ccnc2O1 (stereo unspecified)	TDP43 rescue 28µM (no result: Mito fusion act)
CCCN(CC1CC1)C(=S)Nc1ccc(Oc2ccccc2)cc1	TDP43 rescue 20µM (no result: FUS yeast rescue)
CC(C)NC(=O)CCCOc1ccc(Cl)cc1Cl	none
CC(NC(=S)NCc1ccc(F)cc1)C12CC3CC(CC(C3)C1)C2 (stereo unspecified)	Abeta rescue 5.6µM
Cc1ccc(C23CC4CC(CC(NC(=O)NC(C)(C)CO)(C4)C2)C3)cc1	Mito fusion act inconclusive, TDP43 rescue 22µM (no result: aSyn rescue)
CCOC(=O)/C(C#N)=C1/SC(C)C(=O)N1c1ccc(Br)cc1 (stereo unspecified)	FUS yeast rescue 22µM
CCC(C)c1ccc(NC(=S)NCCn2cc(Cl)cn2)cc1 (stereo unspecified)	none
COc1ccc(-n2nc(C(=O)N3CCN(c4cccc(C)c4C)CC3)c3c4ccccc4n(C)c3c2=O)cc1Cl	none (no result: Mito fusion act, aSyn rescue)
Cc1ccccc1-c1cc2c(c3c1ccn3C)C1CCC2O1 (stereo unspecified)	TDP43 rescue 11µM, Abeta rescue inconclusive (no result: Mito fusion act)
O=C(O)CN1C(=O)CSC1=S	none
CNC(=O)/C(C#N)=C/c1c(N2CCN(c3ccccc3)CC2)nc2c(C)cccn2c1=O	none
CC(=O)c1ccc(N2CCN(C(=O)c3ccc4[nH]c(C)c(C)c4c3)CC2)cc1	TDP43 rescue inconclusive (no result: Mito fusion act)
O=C(O)c1ccc(C2CCCCC2)cn1	aSyn rescue inconclusive, TDP43 rescue 13µM
CS(=O)(=O)Nc1ccc([N+](=O)[O-])cc1Oc1ccccc1	Mito fusion act 23µM!
c1ccc(CC2CCN(c3ncnc4sccc34)CC2)cc1	TDP43 rescue 13µM
CCOc1ccccc1C(=O)Nc1c(C(=O)Nc2ccc(F)cc2)oc2ccccc12	none (no result: Mito fusion act, aSyn rescue)
Cc1[nH]c(-c2ccc(F)cc2)cc1C(=O)N1CCN(c2ccc(Cl)cc2)CC1	aSyn rescue inconclusive, TDP43 rescue 16µM
O=[N+]([O-])c1ccc(N2CCN(Cc3ccccc3)CC2)s1	none
O=C(O)c1ccccc1C(c1ccc(O)cc1)c1ccc(O)cc1	none
CN(Cc1cc(Cl)cc(Cl)c1)CC(C(=O)c1ccccc1)c1ccccc1 (stereo unspecified)	TDP43 rescue 13µM (no result: Mito fusion act, FUS yeast rescue)
Cc1cccc(NC(=O)CCn2nc(-c3ccccc3)c3ccccc3c2=O)c1	TDP43 rescue 20µM, FUS yeast rescue inconclusive (no result: aSyn rescue)
Cc1ccccc1NC(=O)c1c(Cl)nc(C)c(Cl)c1C	none
COc1cc2cc(CNc3ccccc3)c(=O)n(CC(=O)Nc3cc(C)cc(C)c3)c2cc1OC	FUS yeast rescue 25µM (no result: Mito fusion act)
COc1cc(-c2nc(C(=O)NCC3CCCO3)cc3c2[nH]c2ccccc23)cc(OC)c1OC (stereo unspecified)	aSyn rescue inconclusive, TDP43 rescue 28µM, FUS yeast rescue inconclusive
COC(=O)c1c(NC(=O)CCCOc2ccc(C(C)(C)C)cc2)sc2c1C(C(=O)OC)CC2 (stereo unspecified)	none (no result: Mito fusion act)
CCCCN(C)C(=S)Nc1ccc(Oc2ccccc2)cc1	none (no result: FUS yeast rescue)
Cc1nc(Cl)c(C(=O)NC(=O)NCc2ccccc2)c(C)c1Cl	TDP43 rescue 14µM
CCCC1Cc2c(sc3nc(SC)nc(N)c23)CO1 (stereo unspecified)	none
O=C(COc1c(Br)cc(Br)c2cccnc12)N1CCCCC1	Mito fusion act inconclusive
CN(CC(=O)Nc1cccc(F)c1)S(=O)(=O)c1ccc2c(c1)n(C)c(=O)c(=O)n2C	none (no result: Mito fusion act, aSyn rescue)
O=C(Nc1cc(Sc2nc3ccccc3s2)cc([N+](=O)[O-])c1)c1ccccc1	Mito fusion act inconclusive (no result: FUS yeast rescue)
CCOC(=O)c1c(C)sc(-c2c(-c3ccc4c(c3)OCCO4)[nH]c3c2c(=O)[nH]c(=O)n3C)c1O	none (no result: Mito fusion act, aSyn rescue)
CCN(Cc1ccccc1)C(=S)NC(=O)c1ccccc1Br	Abeta rescue 10µM
CC1C(=O)N(Cc2cn(Cc3ccco3)nn2)CCS(=O)(=O)N1Cc1ccc(-c2ccc(Cl)c(Cl)c2)cc1 (stereo unspecified)	aSyn rescue inconclusive, TDP43 rescue 35µM, FUS yeast rescue inconclusive (no result: Mito fusion act)
COc1cc(OC)c(NC(=O)N2CCSc3ccccc32)cc1Cl	none (no result: Mito fusion act, aSyn rescue)
Cc1ccc(-c2nc(C(=O)NC3CCCCCC3)no2)cc1	TDP43 rescue 18µM (no result: Mito fusion act)
COc1ccc(NC(=O)c2c(C)oc3ccc(O)c(CN4CCN(Cc5ccccc5)CC4)c23)cc1	none (no result: Mito fusion act, aSyn rescue)
CN(C)CCNc1nc2sc3c(c2c(=O)n1CCc1ccccc1)CCCCC3	none
O=[N+]([O-])c1ccc(N2CCN(Cc3ccccc3)CC2)c2c1no[n+]2[O-]	TDP43 rescue 35µM (no result: Mito fusion act)
COc1ccc(NC(=O)C2Cc3c(-c4ccc5c(c4)OCO5)ccnc3O2)cc1 (stereo unspecified)	TDP43 rescue 25µM (no result: Mito fusion act)
O=C(N[C@H]1C/C=C\C[C@@H](CC(=O)N(CCO)Cc2ccccc2)C(=O)N[C@H](Cc2c[nH]c3ccccc23)COC1=O)OCC1c2ccccc2-c2ccccc21	FUS yeast rescue 20µM (no result: Mito fusion act)
CCCC[C@@H]1Cc2[nH][nH]c(=O)c2[C@H](c2cccc3ccccc23)O1	TDP43 rescue 11µM (no result: Mito fusion act)
